Drawing on PubChem BioAssay (NCI), this text covers growth for seven compounds.

Test systems include HCT-15 colon; HT29 colon; SNB-75 CNS; SNB-19 CNS; U251 CNS; PC-3 prostate; SK-MEL-5 melanoma; UACC-62 melanoma; LOX IMVI melanoma; SK-MEL-28 melanoma; SK-MEL-2 melanoma; EKVX NSCLC; SN12C renal; UO-31 renal; TK-10 renal; ACHN renal; CAKI-1 renal; A498 renal; CCRF-CEM leukemia; MOLT-4 leukemia.
What all share (assay): NCI-60 one-dose screen, 48 h (100 = growth as untreated, 0 = no growth, -100 = all killed)
What all share (settings): 10 µM unless noted

Compounds without any hit were thinned out: in the full panel of roughly 83,000, 20% have a hit.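 Testing used 96-well plates and a 48-hour single-concentration exposure. Example: -40 means 40% of the starting cells died.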 Unmarked numbers belong to inactive results. Calls of active or inactive are those of the source. Rule for the calls: active = growth percent below 10; inactive = the rest.

In the case of `CC1=NN(c2nc(SCC(=O)Nc3nc4ccc(C)cc4s3)nc(-c3ccccc3)c2C#N)C(=O)C1`, the growth in the test with HCT-15 colon was 105%; in the test on HT29 colon it was 104%; with SNB-75 CNS, 75.4%; in the test with SNB-19 CNS, 97.3%; in the test on U251 CNS, 102%; in the test on PC-3 prostate it was 97.1%. Further, the growth with SK-MEL-5 melanoma is 100%; in the test with UACC-62 melanoma, 94.3%; in the test with LOX IMVI melanoma, 101%; with SK-MEL-28 melanoma, 105%; in the test on SK-MEL-2 melanoma, 111%; in the test with EKVX NSCLC, 106%. For the same compound, the growth in the test with SN12C renal was 95.6%; with UO-31 renal, 67.8%; with TK-10 renal, 131%; with ACHN renal, 96.3%; with CAKI-1 renal it was 87.3%; in the test on A498 renal, 101%. Further, the figures for the growth in the test on CCRF-CEM leukemia and in the test with MOLT-4 leukemia were 107% and 99.8%, respectively.

Take `C/C(Nc1ccc(Cl)c(Cl)c1)=C1\CCOC1=O`: the growth with HCT-15 colon is 84%; in the test with HT29 colon, 84.8%; with SNB-75 CNS it was 78.6%; with SNB-19 CNS it was 106%; with U251 CNS, 91%; in the test with PC-3 prostate it was 86.8%. The growth is 101% in the test on SK-MEL-5 melanoma; 71.2% in the test with UACC-62 melanoma; 67.6% in the test on LOX IMVI melanoma; 111% with SK-MEL-28 melanoma; 97% with SK-MEL-2 melanoma; 77.4% in the test with EKVX NSCLC. The growth is 88.9% in the test on SN12C renal; 84.3% in the test with UO-31 renal; 104% in the test with TK-10 renal; 79.7% in the test with ACHN renal; 57.7% in the test on CAKI-1 renal; 93.5% with A498 renal. The growth with CCRF-CEM leukemia is 81.5%; in the test with MOLT-4 leukemia, 80.9%.

As to `Cc1cc(Cl)ccc1NC(=O)c1cc2ccccc2cc1O`, the growth in the test on HCT-15 colon is 13.2%; in the test with HT29 colon it was 80.5%; in the test on SNB-75 CNS, 38.1%; in the test with SNB-19 CNS it was 20%; with U251 CNS it was -14% (active); in the test with PC-3 prostate, 0.952% (active). For the same compound, the growth was 8.89% (active) in the test with SK-MEL-5 melanoma; 19.1% in the test with UACC-62 melanoma; 28.9% with LOX IMVI melanoma; 41.6% in the test with SK-MEL-28 melanoma; -2.55% (active) in the test with SK-MEL-2 melanoma; 44.2% with EKVX NSCLC. Moreover, the growth in the test on SN12C renal is 3.74% (active); in the test on UO-31 renal, -2.52% (active); with TK-10 renal, -0.787% (active); with ACHN renal, 8.67% (active); in the test with CAKI-1 renal, -5.76% (active); with A498 renal it was -12.8% (active). Besides, the growth in the test with CCRF-CEM leukemia was 8.07% (active); with MOLT-4 leukemia it was 17.7%.

As to `C=C1C(=O)O[C@H]2[C@H]1CC/C(COC(=O)NCc1cc[nH]c1)=C\CC[C@@]1(C)O[C@@H]21`, the growth was 24.6% in the test with HCT-15 colon; 42.6% in the test with HT29 colon; 70.4% in the test with SNB-75 CNS; 83.2% in the test with SNB-19 CNS; 68.2% with U251 CNS; 51.7% with PC-3 prostate. Further, the growth with SK-MEL-5 melanoma was 91.2%; in the test with UACC-62 melanoma it was 39.6%; with LOX IMVI melanoma, 32.3%; with SK-MEL-28 melanoma it was 54.6%; in the test on SK-MEL-2 melanoma it was 70.5%; in the test on EKVX NSCLC, 61.7%. Further, the growth in the test on SN12C renal is 33.6%; in the test on UO-31 renal it was 58.3%; in the test with TK-10 renal it was 44.1%; in the test on ACHN renal, 45.3%; in the test on CAKI-1 renal it was 39.1%; in the test with A498 renal, 104%. Moreover, the growth in the test on CCRF-CEM leukemia was -15.9% (active); in the test with MOLT-4 leukemia it was 18.6%.

In the case of `OCCNCCCOc1ccc2ncnc(Nc3ccc(Oc4cccc(C(F)(F)F)c4)c(Cl)c3)c2c1`, the growth is -23.8% (active) in the test on HCT-15 colon; -13.3% (active) in the test with HT29 colon; 62.4% in the test on SNB-75 CNS; 44.9% in the test on SNB-19 CNS; 3.99% (active) in the test with U251 CNS; 30.5% with PC-3 prostate. In addition, the growth in the test on SK-MEL-5 melanoma is 48.9%; with UACC-62 melanoma it was 88.3%; in the test with LOX IMVI melanoma it was -98.9% (active); in the test on SK-MEL-28 melanoma it was 73.1%; in the test with SK-MEL-2 melanoma, 73.5%; in the test on EKVX NSCLC it was 27%. The growth in the test on SN12C renal was 58.1%; in the test with UO-31 renal, 26%; with TK-10 renal, 49%; in the test on ACHN renal, -45.4% (active); in the test with CAKI-1 renal, 9.01% (active); in the test on A498 renal it was 58.8%. The growth with CCRF-CEM leukemia is 6.8% (active); in the test on MOLT-4 leukemia it was 1.07% (active).

For the compound `COc1ccc(C(=O)Nc2ncc(Cc3cccc(Cl)c3)s2)cc1OC`, the growth in the test with HCT-15 colon was 23.4%; with HT29 colon, 9.89% (active); with SNB-75 CNS, 19.8%; in the test with SNB-19 CNS, 34.2%; in the test on U251 CNS it was 28.4%; with PC-3 prostate, 27.4%. Besides, the growth in the test on SK-MEL-5 melanoma is -25.9% (active); with UACC-62 melanoma, 10.6%; with LOX IMVI melanoma it was 7.25% (active); in the test on SK-MEL-28 melanoma it was 10.9%; in the test with SK-MEL-2 melanoma it was 8.92% (active); in the test with EKVX NSCLC it was 34.1%. The growth in the test on SN12C renal is 39.9%; in the test on UO-31 renal, 31.2%; with TK-10 renal, 38.5%; with ACHN renal it was 16.8%; in the test with CAKI-1 renal, 12.8%; in the test on A498 renal, 0.53% (active). The growth in the test on CCRF-CEM leukemia was 17.3%; with MOLT-4 leukemia, 29.2%.

With `CN(C)CC(=O)Nc1ccc2ncnc(Nc3ccc(Oc4cccc(C(F)(F)F)c4)c(Cl)c3)c2c1`, the growth in the test with HCT-15 colon is 1.59% (active); in the test on HT29 colon, 2.56% (active); in the test on SNB-75 CNS it was 87.2%; in the test with SNB-19 CNS it was 70.3%; in the test with U251 CNS, 36.2%; with PC-3 prostate it was 61.7%. For the same compound, the growth is 66.5% with SK-MEL-5 melanoma; 88.2% in the test on UACC-62 melanoma; -93% (active) with LOX IMVI melanoma; 78% in the test on SK-MEL-28 melanoma; 92.1% in the test with SK-MEL-2 melanoma; 28.9% with EKVX NSCLC. In addition, the growth in the test on SN12C renal is 60%; in the test with UO-31 renal it was -3.49% (active); with TK-10 renal, 46.9%; in the test with ACHN renal it was 23.1%; in the test on CAKI-1 renal it was 35.7%; with A498 renal, 12.1%. Further, the values for the growth in the test with CCRF-CEM leukemia and with MOLT-4 leukemia were 48.3% and 50.8%, respectively.
